According to PubChem BioAssay (NCI):
This is part of a sample that, as a whole, favours compounds with a hit. Of some 79,000 tested, about 15% had one in any assay. The source made the active and inactive calls. No stated cut-off is given here; in the data, active means growth inhibition above about 70%; inactive means the rest.

Test: NCI Yeast Anticancer Drug Screen. Data for the CLN2oe strain (AID 163);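 further: 0% = growth of vehicle-only control cultures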
Conditions: S. cerevisiae CLN2oe strain, active compounds read high
Experimental: Growth inhibition of yeast strains with defined genetic alterations is measured as a screen for potential anti-cancer activity. Selected strains with alterations in DNA damage repair or cell cycle control were exposed to compounds and growth inhibition was measured relative to vehicle treated controls. The strain used in this assay is CLN2oe

Measured: growth inhibition

COc1ccc2nc3c([N+](=O)[O-])ccc(NCCN(C)C)c3c(NCCN(C)C)c2c1
inactive: at 1.2 µM -5% | at 3.7 µM -1% | at 11.0 µM 1% | at 33.0 µM -5% | at 100.0 µM -5%

CCOC(=O)c1cc(-c2ccc(Cl)cc2)c([N+](=O)[O-])n1C
inactive: at 1.2 µM 10% | at 3.7 µM -3% | at 11.0 µM 7% | at 33.0 µM 60%
active: at 100.0 µM 96%

N/C(=N\OC(=O)NC(Cl)=C(Cl)Cl)c1cc(C(F)(F)F)cc(C(F)(F)F)c1
active: at 100.0 µM 98%
inactive: at 1.2 µM 25% | at 3.7 µM 11% | at 11.0 µM 7% | at 33.0 µM 66%

O=C1OC(=O)C2CCCC3CCCC1C32 (stereo not given)
inactive: at 1.2 µM 40%
active: at 3.7 µM 71% | at 11.0 µM 95% | at 33.0 µM 97% | at 100.0 µM 96%

O=[N+]([O-])c1ccc2nc3ccccc3cc2c1
inactive: at 1.2 µM -6% | at 3.7 µM -2% | at 11.0 µM 5% | at 33.0 µM 18% | at 100.0 µM 54%

COc1ccc(/C=C/C(=O)C(C)(C)Br)cc1
inactive: at 1.2 µM 0% | at 3.7 µM 3% | at 11.0 µM 20% | at 33.0 µM 36%
active: at 100.0 µM 89%

CC(=O)OCc1ccc(O)c(C=O)c1
inactive: at 1.2 µM -5% | at 3.7 µM 1% | at 11.0 µM 11% | at 33.0 µM -12% | at 100.0 µM -2%

O=C(O)c1ccccc1-c1ccccc1C(=O)Nc1ccc2c(c1)Cc1ccccc1-2
active: at 100.0 µM 98%
inactive: at 1.2 µM 7% | at 3.7 µM 10% | at 11.0 µM 20% | at 33.0 µM 64%
